Sampled rows, rich in hits. Any-hit rate of the full collection: about 1.1%.
LAP4-GFP MLPCN = modulators of TOR pathway LAP4-GFP in S. cerevisiae. S. cerevisiae LAP4-GFP multiplex, flow cytometry GFP, 3 h; median GFP as percent of DMSO wells. GFP response vs DMSO, % at 10 µM. 320,000 compounds, 0.34% hits. AID 2023;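 active = GFP response vs DMSO above a set limit, about the screen mean plus 3 SD, cut at about 150% in these data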
VLA-4 inh = inhibition in a human VLA-4 binding assay; inhibition, % (about 7 µM as worked out from the volumes in the protocol); P13612; 330,000 compounds, 0.2% hits; VLA-4 expressing cells, ligand binding flow cytometry; in the data active = inhibition above about 50%
Target sequence (P13612 whole entry, looked up): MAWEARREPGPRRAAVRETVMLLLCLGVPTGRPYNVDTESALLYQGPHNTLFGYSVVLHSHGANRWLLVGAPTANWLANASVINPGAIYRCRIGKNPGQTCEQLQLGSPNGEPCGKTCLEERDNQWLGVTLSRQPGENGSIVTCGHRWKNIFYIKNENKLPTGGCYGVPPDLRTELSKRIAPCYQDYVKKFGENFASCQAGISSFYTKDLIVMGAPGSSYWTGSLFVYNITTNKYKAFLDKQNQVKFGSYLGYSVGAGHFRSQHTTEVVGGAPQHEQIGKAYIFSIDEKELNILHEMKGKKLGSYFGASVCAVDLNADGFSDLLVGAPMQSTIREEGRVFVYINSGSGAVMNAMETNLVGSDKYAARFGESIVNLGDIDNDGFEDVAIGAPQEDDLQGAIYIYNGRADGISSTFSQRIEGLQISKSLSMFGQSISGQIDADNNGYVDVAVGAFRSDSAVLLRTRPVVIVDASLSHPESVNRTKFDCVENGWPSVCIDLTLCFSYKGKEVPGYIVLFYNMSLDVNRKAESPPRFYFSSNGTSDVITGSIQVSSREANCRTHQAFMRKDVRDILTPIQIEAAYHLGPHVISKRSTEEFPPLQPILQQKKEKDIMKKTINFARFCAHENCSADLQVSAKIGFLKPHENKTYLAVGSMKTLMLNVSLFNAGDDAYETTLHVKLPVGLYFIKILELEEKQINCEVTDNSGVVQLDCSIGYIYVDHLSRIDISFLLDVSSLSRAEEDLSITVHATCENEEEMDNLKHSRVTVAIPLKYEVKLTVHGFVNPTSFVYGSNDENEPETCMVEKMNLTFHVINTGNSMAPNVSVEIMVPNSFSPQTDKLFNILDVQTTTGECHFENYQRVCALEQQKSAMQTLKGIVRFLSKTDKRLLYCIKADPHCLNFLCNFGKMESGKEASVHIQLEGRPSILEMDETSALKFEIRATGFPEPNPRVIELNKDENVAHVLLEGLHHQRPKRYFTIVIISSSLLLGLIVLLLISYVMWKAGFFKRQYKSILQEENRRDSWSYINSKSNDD
MEP2-GFP yeast = yeast TOR pathway MEP2-GFP modulation | S. cerevisiae MEP2-GFP strain, flow cytometry GFP, 3 h; 100% = DMSO control level | GFP response vs DMSO, % at 10 µM | 330,000 compounds, 0.51% hits;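 active = GFP response versus DMSO above a set limit, roughly screen mean plus 3 SD, cut at about 180% in these data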;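 also: median GFP fluorescence of the barcode-gated MEP2-GFP cells per well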
CIT2-GFP yeast = modulators of TOR pathway CIT2-GFP in S. cerevisiae; S. cerevisiae CIT2-GFP strain, flow cytometry, 3 h; 100 means same as DMSO wells; GFP response vs DMSO, % at 10 µM; 320,000 compounds, 0.065% hits;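 active = GFP response relative to DMSO above a set limit, near the screen mean plus 3 SD, cut at about 150% in these data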;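 also: ratio of well median GFP fluorescence to mean of DMSO wells on the plate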
RPL19A TOR yeast = alters RPL19A-GFP fluorescence in TOR pathway yeast screen; percent response vs DMSO, % at 10 µM; AID 2025; S. cerevisiae RPL19A-GFP strain, flow cytometry, 3 h; hits give low values; 330,000 compounds, 0.3% hits;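 active = percent response vs DMSO below 50%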;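 also: median channel GFP fluorescence of the barcoded RPL19A-GFP strain; lower means less RPL19A-GFP as with rapamycin TOR inhibition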
AGP1-GFP MLPCN = modulators of TOR pathway AGP1-GFP in S. cerevisiae; S. cerevisiae AGP1-GFP multiplex flow cytometry, 3 h; GFP as percent of DMSO wells; GFP response vs DMSO, % at 10 µM; 320,000 compounds, 0.02% hits; AID 2066;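 active = GFP response relative to DMSO above a set limit, near screen average plus 3 SD, cut at about 150% in these data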;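 also: median GFP channel fluorescence of the gated AGP1 strain per well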
LAP4-GFP pick2 = second confirmation of modulators of TOR reporter LAP4-GFP in yeast; shares compounds with LAP4-GFP MLPCN; S. cerevisiae LAP4-GFP strain, flow cytometry GFP, 3 h; GFP response vs DMSO, % at 10 µM; 590 compounds, 20% hits; AID 2621;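 active = GFP signal as percent of the solvent control above about 150%, meaning raised reporter expression, limit read from the data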
MEP2 cherry2 = reconfirmed MEP2-GFP TOR pathway modulator in yeast; shares compounds with LAP4-GFP MLPCN; S. cerevisiae MEP2-GFP strain, flow cytometry GFP, 3 h; GFP response vs DMSO, % at 10 µM; 590 compounds, 10% hits;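 active = GFP signal above 150% of the solvent control wells, that is a rise of more than half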;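 also: median channel GFP fluorescence of all gated yeast cells per well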
RPL19A-GFP pick2 = second confirmation of modulators of TOR reporter RPL19A-GFP in yeast; S. cerevisiae RPL19A-GFP strain, flow cytometry GFP, 3 h; hits give low values; 100% means same as DMSO wells; 590 compounds, 3% hits; GFP response vs DMSO, % at 10 µM; shares compounds with LAP4-GFP MLPCN;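 active = under 65% GFP response relative to DMSO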;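 also: median GFP channel fluorescence per well over the all cells gate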
CIT2-GFP pick2 = second confirmation of modulators of TOR reporter CIT2-GFP in yeast | shares compounds with LAP4-GFP MLPCN | S. cerevisiae CIT2-GFP strain, flow cytometry GFP, 3 h; DMSO control wells read 100% | GFP response vs DMSO, % at 10 µM | 590 compounds, 8% hits;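 active = GFP response vs DMSO above about 150%, limit read from the data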;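 also: median green fluorescence per well over all gated yeast cells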
AGP1 GFP CP2 = second confirmation of modulators of TOR reporter AGP1-GFP in yeast; shares compounds with LAP4-GFP MLPCN; S. cerevisiae AGP1-GFP strain, flow cytometry GFP, 3 h; percent response vs DMSO, % at 10 µM; 590 tested, under 10 active;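 active = over 150 percent of DMSO response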;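 also: median GFP channel fluorescence over all cells without mother daughter split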
s288c autofluor = yeast s288c autofluorescence artifact, counter-screen | 610 tested, under 10 active | fluorescence change (kMESF span) at 33 µM | S. cerevisiae s288c, 520 nm autofluorescence, flow cytometry, 3 h; hits give high values; zero means same as solvent-only cells | shares compounds with LAP4-GFP MLPCN;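 active = fluorescence span over the dose series, or activity score, above about 33, limit read from the data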
Yeast autofl DR = counter-screen for autofluorescence of TOR hits in yeast s288c | S. cerevisiae s288c parental, compound autofluorescence, flow cytometry, 3 h | AID 488829 | shares compounds with LAP4-GFP MLPCN | fluorescence change (span) at 33 µM | 110 tested, under 10 active;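 active = fluorescence change span, or the activity score built from it, above 25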
TORC1 bypass = stops wildtype yeast growth while TORC1 bypass cells still grow | shares compounds with LAP4-GFP MLPCN | S. cerevisiae BY4741 spot growth rating, 48-72 h; hits give low values | growth rating (0-3) at 30 µM | 120 tested, under 10 active | AID 504456;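 active = growth rating at most 1 for wild type yeast while the TORC1 bypass strain still grows fully, rated 3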
Each line names hits and unclear results; the compound was inactive in the other large screens (follow-up assays come after a bar, where shown).

COc1cc(CNC(=O)CCCCCCC(C)C)ccc1O	LAP4-GFP MLPCN 158 | LAP4-GFP pick2 160 | MEP2 cherry2 211 | RPL19A-GFP pick2 inactive | CIT2-GFP pick2 188 | AGP1 GFP CP2 inactive | s288c autofluor inactive
O=C(NNC(=S)NC(=O)c1cccnc1)c1ccc(F)cc1	none
COc1ccc(C(=O)N/C(=C\c2ccccc2)C(=O)Nc2ccccc2C(=O)O)cc1	none
CN(CC(=O)Nc1cc(Cl)cc(Cl)c1)Cc1cccs1	none
O=C(Nc1ccncc1)c1cc2ccccc2cc1O	none
O=C(/C=C/c1ccc(F)cc1)NC(=S)NNC(=O)c1cnccn1	LAP4-GFP MLPCN 261 | s288c autofluor inactive
Nn1c(SCC(=O)NCC2CCCO2)nnc1-c1ccco1 (stereo not drawn)	none
COc1c(OC(C)=O)c(=O)n2c3ccccc3c3ccnc1c32	MEP2-GFP yeast 245, RPL19A TOR yeast 48 | LAP4-GFP pick2 inactive | MEP2 cherry2 inactive | RPL19A-GFP pick2 inactive | CIT2-GFP pick2 inactive | AGP1 GFP CP2 inactive
CN(O)/C=c1/ccc2c(n1)C(=O)C=CC=2	LAP4-GFP MLPCN 275 | s288c autofluor inactive
COc1ccc(/C=C/C(=O)NC(=S)NNC(=O)c2cnccn2)cc1	LAP4-GFP MLPCN 225 | s288c autofluor inactive | Yeast autofl DR inactive | TORC1 bypass inactive
Cc1ccc(/C=C2\SC(=S)N(CC3CCCO3)C2=O)o1 (stereo not drawn)	LAP4-GFP MLPCN 171 | s288c autofluor inactive
Cc1ccc(Nc2ccc(-n3ccnc3)nn2)cc1C	none | LAP4-GFP pick2 inactive | MEP2 cherry2 inactive | RPL19A-GFP pick2 inactive | CIT2-GFP pick2 inactive | AGP1 GFP CP2 inactive
Cc1nc(Nc2nc3c(c(=O)[nH]2)CCC3)nc2ccccc12	none | LAP4-GFP pick2 inactive | MEP2 cherry2 inactive | RPL19A-GFP pick2 inactive | CIT2-GFP pick2 inactive | AGP1 GFP CP2 inactive
CCCn1c(CCNC(=O)c2ccco2)nc2ccccc21	none
O=C(OCn1ncc(Br)c(Br)c1=O)c1ccccc1Cl	LAP4-GFP MLPCN 203 | s288c autofluor inactive
COc1ccc(NC(=O)C2CCC(=O)N2C(=O)OCc2ccccc2)cc1 (stereo not drawn)	none
O=C(c1ccc(Cl)cc1)c1cc([N+](=O)[O-])ccc1N1CCOCC1	none

Bioassay records: PubChem, NMMLSC
